Rows were chosen to be rich in hits. Some 2.3% of all compounds tested hit in one or more screens of this group.
Tau fibril FP: qHTS for Inhibitors of Tau Fibril Formation, Fluorescence Polarization; K18 P301L tau heparin fibrillization, Alexa594 FP, 6 h; Potency, µM (titrated, usually from 57.7 µM), for inactives: at the top dose activity, negative = inhibition, actives largely listed as inhibitors; 0.39% of 280,000 active; also: potency is read from the fitted curve at half-maximal effect; nearly all actives have a fitted effect of over 55% in size
Target sequence (P10636 561-689 P618L limits assumed): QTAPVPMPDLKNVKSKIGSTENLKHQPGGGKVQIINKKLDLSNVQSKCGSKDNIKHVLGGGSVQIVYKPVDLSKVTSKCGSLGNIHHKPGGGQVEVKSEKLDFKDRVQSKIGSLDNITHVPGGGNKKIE
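Human K18 P301L fragment (15 uM unlabeled plus 0.24 uM Alexa 594-labeled) in 100 mM sodium acetate pH 7 with compound, aggregation induced by 20 uM heparin for 6 hr at 37 C. ThT (30 uM) added for 1 hr, then Alexa 594 FP read.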
USP1 inh: Inhibitors of USP1/UAF1: Primary Screen | Ubiquitin carboxyl-terminal hydrolase 1 (Homo sapiens), O94782 | recombinant USP1/UAF1, Ub-Rhodamine cleavage fluorescence | Potency, µM (doses to about 57.1 µM), for inactives: top-dose activity change, negative = inhibition, most hits filed as inhibitors | 0.23% of 390,000 active | AID 743255, 2014; also: potency is read from the fitted curve at half-maximal effect; nearly all actives have a fitted effect of over 60% in size
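High-throughput fluorogenic screen: 1nM USP1/UAF1 complex, Ub-Rho substrate 150nM final, 50mM HEPES pH 7.8 with 0.5mM EDTA, 0.1 mg/ml BSA, 1mM TCEP and 0.01% Tween-20.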
Tau fluor counter: Counterscreen qHTS for Inhibitors of Tau Fibril Formation, Fluorescence Polarization; tau K18 P301L Alexa594 fluorescence, heparin fibrillization; AID 1463, 2008; 0.93% of 280,000 active; Potency, µM (series often up to 57.7 µM), without a hit: at the top dose activity change, negative = decrease; also: potency is read from the fitted curve at half-maximal effect; nearly all actives have a fitted effect of over 55% in size
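Human tau K18 P301L (15 uM unlabeled, 0.24 uM Alexa 594-labeled) in 100 mM sodium acetate pH 7 with 20 uM heparin, 6 hr at 37 C. ThT 30 uM added, 1 hr ambient; Alexa 594 FP and total fluorescence read at 555/632 nm.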
Coupling enz: qHTS Assay for Inhibitors of Fructose-1,6-bisphosphate Aldolase from Giardia Lamblia: Coupling assay counterscreen; coupling enzyme system counterscreen, AmpLite Red fluorescence; activity change, negative = inhibition, % at 58.2 µM, hits read low; 0.67% of 290,000 active; AID 2472, 2010; in the data active = activity change below about -30%
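Fluorescence at 525 nm excitation and 598 nm emission measured inhibition of the coupled detection system without aldolase. Compounds (at 57.5 uM final) were preincubated 10 min at room temperature with coupling enzyme reagent before a 20 min substrate/AmpLite Red step.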
Tau ThT inhib: qHTS for Inhibitors of Tau Fibril Formation, Thioflavin T Binding; Microtubule-associated protein tau (Homo sapiens), P10636; recombinant tau K18 P301L (four-repeat tau fragment), heparin-induced fibrillization, ThT fluorescence; Potency, µM (series often up to 57.4 µM), inactives show top-dose activity, negative = inhibition, usual class: inhibitors; 2.1% of 270,000 active; AID 1460, 2008; also: potency is read from the fitted curve at half-maximal effect; nearly all actives have a fitted effect of over 55% in size
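Tau K18 P301L fragment (15 uM unlabeled plus 0.24 uM Alexa 594-labeled) in 100 mM sodium acetate pH 7 with compound, fibrillization induced by 20 uM heparin for 6 hr at 37 C. Thioflavin T (30 uM) added, fluorescence read after 1 hr (ex 450, em 510 nm).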
Starred values were filed as active, the others as inactive; ? = inconclusive; / = no result given; [ ] = dose if it differs, or a comment. Unless noted, calls follow the shape of the dose curve; as a rule, active = well fitted curve in the direction sought with a large enough effect; inconclusive = small, poorly fitted or top-dose-only effect, or another doubt; inactive = no such curve, though single readings can be large; an effect the other way counts as inactive or inconclusive. % is scaled to controls: 0 for no effect and ±100 for the full control effect.

SMILES | Tau fibril FP | USP1 inh | Tau fluor counter | Coupling enz | Tau ThT inhib
CCc1nc(Nc2ccc(N3CCN(C(C)=O)CC3)cc2)c2oc3ccccc3c2n1 | 16% | 1% | ? | -23 | 13µM*
Cc1c(Cl)cnc(NC(=O)COC(=O)c2ccc([N+](=O)[O-])s2)c1Cl | 4% | 18µM* | -15% | -11 | ?
CC(=O)c1ccc(NC(=O)CN2CCN(c3ncccn3)CC2)cc1 | -2% | -9% | -5% | -55* | -6%
COc1ccc(-c2nc3ccc(NS(=O)(=O)c4ccccc4)cc3o2)cc1 | ? | -29% | ? | / | ?
O=C(CSc1nccn1Cc1ccc(F)cc1)Nc1nc2ccccc2s1 | -8% | -24% | ? | / | -6%
COc1ccccc1Nc1ncc(-c2cccs2)s1 | -8% | -3% | 16µM*[quencher] | 1 | 14µM*
COC(=O)C1=C(C)N(C)C(=O)NC1c1c(OC)ccc2ccccc12 (configuration not stated) | / | -3% | / | 0 | /
COc1cccc(Nc2nc(-c3sc(NC(=O)CC(C)C)nc3C)cs2)c1 | 6% | -28% | 16µM*[quencher] | -1 | 16µM*
COc1ccc(C(=O)N2CCC[C@@]3(CCN(Cc4ccccc4OC)C3)C2)cc1 | / | / | / | 5 | /
CC(C)(C)c1cc[n+](C2=C([O-])c3ccccc3C(=O)/C2=N\S(=O)(=O)c2ccccc2)cc1 | ? | -9% | ? | -60* | 16µM*
Cn1cccc1/C=C1\SC(=S)N(NC(=O)c2ccccc2O)C1=O | 4% | -21% | ? | 7 | 7.9µM*
O=C(Nc1ccc(N2CCN(C(=O)c3ccccc3)CC2)c(Cl)c1)c1ccc(Br)o1 | -2% | -8% | ? | -5 | ?
CCN(CC)S(=O)(=O)c1ccc(NC(=O)C2c3ccccc3Oc3ccccc32)cc1 | 28µM* | -10% | ? | -1 | -7%
COc1ccc(C2N(c3ccccc3)CCN2c2ccccc2)cc1O | 10% | ? | 14µM*[quencher] | -4 | ?
CC(C)c1ccc(NC(=O)C2CCN(S(=O)(=O)c3cccc4nonc34)CC2)cc1 | -7% | -14% | -8% | / | 6%
CC[C@H](C)C(=O)O[C@H]1C[C@@H](C)C=C2C=C[C@H](C)[C@H](CC[C@@H]3C[C@@H](O)CC(=O)O3)[C@H]21 | -8% | -16% | -6% | -47* | ?
CCCCCCC1Cc2cc(OC)c(OC)cc2C(C(C(=O)OCC)C(=O)OCC)O1 (configuration not stated) | 3%[11.6 µM] | / | -16%[11.6 µM] | -1 | -11%[11.5 µM]
CCOc1ccc(Cl)cc1/C=N/NC(N)=O | 4% | -18% | 5% | -39* | 4%
O=C1[C@H]2[C@H]3[C@H](O)[C@H](O)C/C(=N/OCc4ccccc4)[C@H]3CC[C@@H]2C(=O)N1Cc1ccc2c(c1)OCO2 | -1%[11.6 µM] | / | -11%[11.6 µM] | 1 | -8%[11.5 µM]
NNc1nc2ccc(Cl)cc2s1 | ? | -15% | 14µM*[quencher] | -2 | 22µM*
COc1cccc2c1C(=O)c1c(O)c3c(c(O)c1C2=O)C[C@@](O)(C(=O)CO)C[C@@H]3OC1C[C@@H](N)[C@H](O)[C@H](C)O1 (some centres not stated) | 25µM* | / | 9% | -23 | 5µM*
Cc1ccc(C)c(N2CCN(C(=O)c3cn(CC(C)C)c(=O)c4c3c3ccccc3n4C)CC2)c1 | 9% | ? | -3% | / | -12%
O=[N+]([O-])c1cc(Cl)cc(/C=N/NC(=S)Nc2ccc(S(=O)(=O)N3CCOCC3)cc2)c1O | 6% | ? | ? | 1 | 10µM*
Cc1nnc(N/N=C/c2ccc(-c3ccc(Br)cc3)o2)n1N | -15% | -26% | ? | -27 | 7.9µM*
CC(C)/C=N/Nc1nc2c(c(=O)n(C)c(=O)n2C)n1C | ? | -5% | ? | 5 | 28µM*
SMILES | Tau fibril FP | USP1 inh | Tau fluor counter | Coupling enz | Tau ThT inhib
CN(c1ccccc1)S(=O)(=O)c1nnc(NC(=O)c2ccco2)s1 | -6% | -24% | 2% | / | -12%
O=C(O)c1cc([N+](=O)[O-])ccc1NCc1ccccc1 | 7% | 3% | 7% | 1 | ?
Cc1c(N2C(=O)/C(=C\c3ccc(N(C)C)cc3)N(C)C2=S)c(=O)n(-c2ccccc2)n1C | 4% | ? | -10% | 0 | 14µM*
Cc1ccc(/C=C/C(=O)NN2CCN(C)CC2)cc1 | / | -21% | / | 1 | /
Cc1ccc(S(=O)(=O)Nc2ccc(NC(=O)Nc3cccc(C(F)(F)F)c3)cc2)cc1 | 13µM* | ? | 2.5µM*[quencher] | -3 | -11%
CN(C)c1ccc(NC(=O)c2ccc(Cn3cc([N+](=O)[O-])cn3)cc2)cc1 | 14% | -29% | ? | -6 | 13µM*
Fc1ccccc1-c1nc(-c2ccccc2)oc1NC1CCCCC1 | 5% | / | 4% | 1 | ?
COc1cc(C)ccc1OCCSc1nc2ccc(NC(=O)c3cccs3)cc2s1 | 10µM* | -26% | 5µM*[quencher] | / | 1%
N#CC1=C(N)Oc2n[nH]c(-c3ccccc3)c2C1c1cccnc1 (configuration not stated) | -11% | -14% | -14% | 2 | ?
COc1ccccc1/C=N/NC(=O)c1ccc(NC(=O)c2cccc([N+](=O)[O-])c2)cc1 | 13% | / | -24% | 9 | ?
CCCCC[C@H](O)/C=C/C=C\CCCCCCCCCC(=O)O | 0% | / | -11% | -1 | -9%
COc1cccc(N2CCN(S(=O)(=O)c3cn(C)c(C)n3)CC2)c1 | -10% | ? | 5% | / | 11%
O=c1[nH]c2ccc(NCc3ccccc3OCc3ccc(Cl)cc3)cc2[nH]1 | / | -15% | / | 0 | /
Cc1nc(-c2ccc(C)c(S(=O)(=O)N3CCC(C(=O)NCc4ccc(Cl)cc4)CC3)c2)no1 | ? | -12% | -14% | / | 6%
CCc1nc2ccc(C(=O)NCCc3ccco3)cc2nc1CC | / | -2% | / | 4 | /
CCOc1ccc(C(=O)Nc2ccc(N3CCCC3)cc2)cc1 | 6% | -10% | ? | -2 | 8.9µM*
CCCCN(C)CCCNC(=O)Cn1ncc2c3ccccc3n(Cc3ccccc3)c2c1=O | 0% | -15% | -25% | / | -11%
C(=N\Nc1nc2ccccc2[nH]1)/c1ccc2c(c1)OCO2 | 13% | -16% | ? | -1 | 7.9µM*
CC(=O)Oc1cc2oc(=O)c3c(c2cc1Cl)CCC3 | 18µM* | ? | ? | -4 | 14µM*
COc1ccc(OC)c(-c2ccc(C(=O)O)o2)c1 | -10%[126 µM] | / | -26%[126 µM] | 10 | ?
CCOc1ccc(Br)cc1S(=O)(=O)Nc1ccc(C(=O)OCC(=O)Nc2ccc(C#N)cc2)cc1 | 25µM* | 1% | ? | -6 | -5%
Cc1ccc(C(=O)Nc2nc(=O)n(C)s2)cc1 | -5% | -16% | -2% | -12 | 6%

Compound activity as filed in PubChem BioAssay.
